57 compounds from ChEMBL document CHEMBL3988442, “University of Dundee, Small-Polar-MMV Screening Library” (2021) can be followed below.

Hit rate of the full screen: of about 48,000 compounds, about 13,000 (27%) showed an effect of 50% or more. The list shows a part of the results.

The assay deals with Wolbachia pipientis. Description: Anti-Wolbachia Cell-Based Screen. The format is functional. Details: scale not given: in the data most compounds retested in dose-response had high values. The following applies: 5 µM.
On to `Cc1cnn(CC(=O)N2CCC3(CCC(=O)N(CC(C)O)C3)CC2)c1` (configuration not stated), for which the “Percent Effect” value came out at -3.932%.

Regarding `CN1CCCC(CCCc2cccnc2)(C(N)=O)C1` (configuration not stated), the “Percent Effect” value turned out to be 112%.

On to `O=S(=O)(NCCn1cc(C2CCOC2)nn1)c1ccc(Cl)cc1` (configuration not stated), for which the “Percent Effect” value was 2.449%.

For `CCC1=N[C@@]2(CC[C@@H]3CN(C(=O)NCc4ccccc4)C[C@@H]32)C(=O)N1C`, the “Percent Effect” value was -13.65%.

Consider `Cc1nc(NC(=O)C(C)S(C)(=O)=O)sc1Cc1ccc(F)cc1` (configuration not stated), for which the “Percent Effect” value stood at 3.284%.

On to `Fc1ccc2[nH]c(C3CCCN3CCCn3cccn3)nc2c1` (configuration not stated), for which the “Percent Effect” value is -31.47%.

Take `CN1C(=O)CC(c2ccccc2)C12CCN(C(=O)c1ccc[nH]1)CC2` (configuration not stated): the “Percent Effect” value is reported as -3.808%.

On to `Cc1ccc(Cl)cc1NC(=O)C1CC(=O)N(Cc2ccccn2)C1` (configuration not stated), for which the “Percent Effect” value is on record as -6.487%.

Regarding `Cn1cc(CN2CCCC(c3nc(O)cc(-c4cccs4)n3)C2)cn1` (configuration not stated), the “Percent Effect” value came to 121.4%.

With `CC(C)c1cc(NC(CCO)c2ccccc2)n2nccc2n1` (configuration not stated), the “Percent Effect” value is listed as 9.375%.

As to `CS(=O)(=O)CCNCc1ccc(OCc2ccncc2)cc1`, the “Percent Effect” value is 4.954%.

Take `Cc1nn(CC(C)C)c(N(C)C)c1CNCc1ccc(CO)c(F)c1`: the “Percent Effect” value is 108.6%.

On to `CN1CCN(C2CCN(CCOc3cccc(Cl)c3)CC2)C1=O`, for which the “Percent Effect” value came to 94.86%.

For the compound `CC1(Cc2ccc3c(c2)OCO3)CCCN(S(=O)(=O)N2CCOCC2)C1` (configuration not stated), the “Percent Effect” value was -4.077%.

As to `Cc1ccc(CN2CCCN(Cc3cscn3)CC2)cc1`, the “Percent Effect” value is reported as 8.803%.

Regarding `Cn1cc(CN2CCC(F)(F)C3(CCN(c4cnccn4)C3)C2)cn1.O=C(O)C(F)(F)F.O=C(O)C(F)(F)F` (configuration not stated), the “Percent Effect” value was -4.979%.

With `COCCNC(=O)c1cccnc1Sc1cc(OC)ccc1OC`, the “Percent Effect” value is 161.9%.

Turning to `CCSc1ccc(C(=O)N2CCCCC2C(=O)N2CCCC2)cn1` (configuration not stated), the “Percent Effect” value worked out at 151.8%.

On to `Cn1nc(Cl)cc1C(=O)N1CCC(C(=O)c2nc3ccccc3s2)CC1`, for which the “Percent Effect” value is 97.43%.

In the case of `CN(C(=O)c1ccncc1)c1ccccc1S(C)(=O)=O`, the “Percent Effect” value was 8.968%.

As for `NC(=O)c1ccc(CNCC2CCN(CCO)CC2)cc1`, the “Percent Effect” value is listed as 2.18%.

Regarding `Cn1cc(C2CC(=O)NC23CCN(Cc2nccs2)CC3)cn1` (configuration not stated), the “Percent Effect” value was 86.17%.

As for `CC(C)C(=O)N1CCC([C@@H]2C[C@H](C(F)F)n3ncnc3N2)CC1`, the “Percent Effect” value amounted to 105.2%.

As for `O=C(NCCO)C1(Cc2cc(-c3ccc(F)cc3F)no2)CCOCC1`, the “Percent Effect” value turned out to be -8.546%.

On to `CCn1ccnc1CN1CCCC(CO)(Cc2cccc(OC)c2)C1` (configuration not stated), for which the “Percent Effect” value was 5.509%.

With `Cn1ccnc1CN1CCO[C@H]2C(CNC(=O)c3ccco3)CC[C@@H]21.O=C(O)C(F)(F)F` (some centres not stated), the “Percent Effect” value is given as -4.038%.

Consider `Cc1nnc([C@H]2CCN(CCCc3ccccc3)C2)o1`, for which the “Percent Effect” value is recorded as -2.923%.

`CCOC(=O)N1CCN(c2nc(NCCO)c3ccccc3n2)CC1`: the “Percent Effect” value is on record as -13.13%.

For `Cc1noc(C2CCCN(C(=O)c3ccc(Br)o3)C2)n1` (configuration not stated), the “Percent Effect” value was -1.818%.

On to `CC(Cn1cccn1)NC(=O)NCc1ccoc1` (configuration not stated), for which the “Percent Effect” value was determined as 138.9%.

In the case of `CC(C)NC(=O)C(C)S(=O)(=O)c1cc2c(cc1Cl)OCCO2` (configuration not stated), the “Percent Effect” value is -0.523%.

`O=C(CCc1nc(Cl)n[nH]1)N1C[C@@H](CN2CCCCCC2)[C@@H](CO)C1`: the “Percent Effect” value was 5.284%.

With `CC(C)(CO)NC(=O)C1CCC(=O)N(Cc2ccc(Cl)cc2)C1` (configuration not stated), the “Percent Effect” value is given as -2.281%.

As to `NS(=O)(=O)CCNC(=O)C1(c2ccc(Br)cc2)CC1`, the “Percent Effect” value is -1.628%.

With `O=C(NC1CCCCC1)N1CCC(n2cc(-c3ccccn3)nn2)CC1`, the “Percent Effect” value is on record as -3.255%.

Turning to `O=C(NCCNc1ncccn1)C1CCN(C(=O)C2CC2)CC1`, the “Percent Effect” value is reported as 7.876%.

As to `CN(C)C(=O)c1ccc(CNC(=O)NCCN(C)C2CCCC2)cc1`, the “Percent Effect” value is recorded as 0.2327%.

Consider `CC(C)CCCNC(=O)Nc1ccc(C(N)=O)c(Cl)c1`, for which the “Percent Effect” value is reported as 114.9%.

Consider `CC(c1ccon1)N(C)C(=O)C1CCN(C(=O)C2CCC2)CC1` (configuration not stated), for which the “Percent Effect” value is recorded as -1.254%.

As to `CC(CC#N)N(C)Cc1ccccc1Cl` (configuration not stated), the “Percent Effect” value was determined as 14.98%.

Consider `NC(=O)c1ccc(CNC(=O)NCc2cc[nH]n2)cc1`, for which the “Percent Effect” value is recorded as 0.637%.

On to `O=C(c1c[nH]c(=O)c(Cl)c1)N1C[C@@H]2CC[C@H](C1)N(Cc1ccccc1)C2`, for which the “Percent Effect” value was -15.02%.

Take `COc1ccc(Cl)cc1CN1CC(n2cccn2)C1`: the “Percent Effect” value was determined as -1.811%.

`CCc1csc(C2CCCN(C(=O)c3ncccn3)C2)n1` (configuration not stated): the “Percent Effect” value came to 104%.

Regarding `CCN1CCCC(c2c(-c3ccccc3)ncn2Cc2cccnc2)C1` (configuration not stated), the “Percent Effect” value is on record as -13.51%.

Take `CCN(CC)C(=O)c1ccc(-n2ncc(C#N)c2N)cc1`: the “Percent Effect” value came to 113.8%.

For the compound `CN1CCCC(CNS(=O)(=O)N2CCc3ccccc3C2)C1` (configuration not stated), the “Percent Effect” value is given as 2.763%.

Turning to `CNC(=O)[C@@H]1C[C@H]2CN(C(=O)c3ccco3)C[C@H]2N1C(C)C.O=C(O)C(F)(F)F`, the “Percent Effect” value came to 99.89%.

As for `CC1(C)CN(CC(F)(F)F)CCN1CC(=O)NC1CCCC1`, the “Percent Effect” value is on record as 1.341%.

Take `CCN1CCN(C[C@@H]2CN(c3ncccc3F)C[C@@H]2CO)CC1`: the “Percent Effect” value stood at 10.53%.

In the case of `CN(C)c1ncc(-c2cncn2CCc2ccc3c(c2)OCCO3)cn1.Cl`, the “Percent Effect” value is recorded as 96.16%.

For the compound `COc1ccc(OCCN(C)CCCn2cnc3c(N)ncnc32)cc1`, the “Percent Effect” value is 102.2%.

On to `CN(CC(=O)Nc1ccncc1)C1CCCN(c2cccnn2)C1` (configuration not stated), for which the “Percent Effect” value came out at 95.39%.

On to `Cc1nn(C)c(Cl)c1C1CCCN1C(=O)c1ccc2c(c1)OCO2` (configuration not stated), for which the “Percent Effect” value was 4.266%.

In the case of `Cc1nn(C)cc1-c1cc(C(F)(F)F)n(CCCN)n1`, the “Percent Effect” value came to 117.1%.

Consider `Cc1ccc(OCCCC(=O)NC(C)c2ccc(S(N)(=O)=O)cc2)cc1` (configuration not stated), for which the “Percent Effect” value came to 31.07%.

In the case of `CC[C@H](C)[C@H](N)C(=O)N1CC(=O)c2sc(NC3CCCCC3)nc2C1`, the “Percent Effect” value worked out at 89.49%.
